Here are results for 13 compounds from ChEMBL document CHEMBL1961873, “Compounds: GSK PKIS; Assays: Nanosyn kinase panel” (2012).

Test [1] addresses Casein kinase I isoform gamma-2 (Homo sapiens) (UniProt P78368). To be noted: at 1 µM.
The target in test [2] is Casein kinase I isoform gamma-3 (Homo sapiens) (UniProt Q9Y6M4). The settings on record: at 0.1 µM.
Test [3] shares this target. To be noted: at 1 µM.
Test [4] addresses Cyclin-dependent kinase 1 (Homo sapiens) (UniProt P06493). The settings on record: at 0.1 µM.
Test [5] has the same target. The settings on record: at 1 µM.
The target in test [6] is Cyclin-dependent kinase 2 (Homo sapiens) (UniProt P24941). To be noted: at 0.1 µM.
The target is the same in test [7]. The settings on record: at 1 µM.
Test [8] shares this target. The settings on record: at 0.1 µM. The source holds these as a separate data set.
Test [9] has the same target. To be noted: at 1 µM. This is another data set of the same source.
Test [10] has as its target T1, CDK3/Cyclin E (Homo sapiens) (UniProt P24864+Q00526). The settings on record: at 0.1 µM.
For test [11], the target named is T1, CDK3/Cyclin E (Homo sapiens). To be noted: at 1 µM.
Test [12] addresses Cyclin-dependent kinase 4 (Homo sapiens) (UniProt P11802). The settings on record: at 0.1 µM.
The target is the same in test [13]. The settings on record: at 1 µM.
The target of test [14] is Cyclin-dependent kinase 5 (Homo sapiens) (UniProt Q00535). The settings on record: at 0.1 µM.
Cyclin-dependent kinase 5 (Homo sapiens), sequence (Q00535 whole entry, looked up): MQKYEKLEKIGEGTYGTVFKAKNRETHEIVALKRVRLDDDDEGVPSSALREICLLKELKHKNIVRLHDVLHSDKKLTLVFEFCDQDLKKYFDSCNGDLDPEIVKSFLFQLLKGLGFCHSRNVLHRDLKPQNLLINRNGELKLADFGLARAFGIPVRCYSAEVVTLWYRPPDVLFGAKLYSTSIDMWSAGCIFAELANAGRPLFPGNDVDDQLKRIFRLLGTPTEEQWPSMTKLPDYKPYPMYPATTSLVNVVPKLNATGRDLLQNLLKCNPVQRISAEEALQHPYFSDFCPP
Test [15] shares this target. The settings on record: at 1 µM.
For test [16], the target named is Cyclin-dependent kinase 6 (Homo sapiens) (UniProt Q00534). The settings on record: at 0.1 µM.
Cyclin-dependent kinase 6 (Homo sapiens), sequence (Q00534 whole entry): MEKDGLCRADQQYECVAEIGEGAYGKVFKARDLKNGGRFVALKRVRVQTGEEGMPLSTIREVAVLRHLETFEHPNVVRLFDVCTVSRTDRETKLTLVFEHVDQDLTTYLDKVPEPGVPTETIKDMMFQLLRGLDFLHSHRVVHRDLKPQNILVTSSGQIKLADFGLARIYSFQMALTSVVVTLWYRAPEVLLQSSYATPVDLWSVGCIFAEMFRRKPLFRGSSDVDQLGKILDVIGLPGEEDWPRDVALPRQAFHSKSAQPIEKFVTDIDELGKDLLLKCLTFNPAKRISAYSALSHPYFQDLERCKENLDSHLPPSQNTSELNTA
For test [17] the target is unchanged. To be noted: at 1 µM.
Test [18] has as its target Dual specificity protein kinase CLK2 (Homo sapiens) (UniProt P49760). To be noted: at 0.1 µM.
Test [19] shares this target. To be noted: at 1 µM.
For test [20], the target named is Dual specificity protein kinase CLK3 (Homo sapiens) (UniProt P49761). To be noted: at 0.1 µM.
Dual specificity protein kinase CLK3 (Homo sapiens), sequence (P49761 whole entry, looked up): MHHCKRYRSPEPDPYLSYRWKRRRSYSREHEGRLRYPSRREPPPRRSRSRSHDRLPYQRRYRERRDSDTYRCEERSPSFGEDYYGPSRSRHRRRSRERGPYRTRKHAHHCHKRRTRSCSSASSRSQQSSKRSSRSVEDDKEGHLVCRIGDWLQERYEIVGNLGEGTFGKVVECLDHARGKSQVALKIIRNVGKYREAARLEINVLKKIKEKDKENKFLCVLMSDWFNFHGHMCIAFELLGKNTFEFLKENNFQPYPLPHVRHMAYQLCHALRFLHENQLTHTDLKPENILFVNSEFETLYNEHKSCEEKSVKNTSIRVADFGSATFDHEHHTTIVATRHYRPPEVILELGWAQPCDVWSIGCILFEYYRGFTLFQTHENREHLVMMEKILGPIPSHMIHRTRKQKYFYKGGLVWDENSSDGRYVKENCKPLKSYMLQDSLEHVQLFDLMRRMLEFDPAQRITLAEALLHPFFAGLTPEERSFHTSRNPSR

Casein kinase I isoform gamma-2 (Homo sapiens), sequence (P78368 whole entry, looked up, canonical isoform): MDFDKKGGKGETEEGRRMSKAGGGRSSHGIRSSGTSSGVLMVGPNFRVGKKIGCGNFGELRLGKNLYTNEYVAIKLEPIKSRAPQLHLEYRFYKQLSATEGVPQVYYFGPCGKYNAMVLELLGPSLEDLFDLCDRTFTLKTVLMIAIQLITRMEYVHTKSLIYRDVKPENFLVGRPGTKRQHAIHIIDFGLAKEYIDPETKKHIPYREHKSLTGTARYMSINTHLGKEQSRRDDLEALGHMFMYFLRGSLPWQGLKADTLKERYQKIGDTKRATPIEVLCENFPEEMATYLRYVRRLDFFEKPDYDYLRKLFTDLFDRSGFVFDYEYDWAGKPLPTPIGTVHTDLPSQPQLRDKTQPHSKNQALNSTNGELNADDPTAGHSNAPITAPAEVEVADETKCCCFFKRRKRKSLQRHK
T1 sequence (P24864 whole entry, looked up): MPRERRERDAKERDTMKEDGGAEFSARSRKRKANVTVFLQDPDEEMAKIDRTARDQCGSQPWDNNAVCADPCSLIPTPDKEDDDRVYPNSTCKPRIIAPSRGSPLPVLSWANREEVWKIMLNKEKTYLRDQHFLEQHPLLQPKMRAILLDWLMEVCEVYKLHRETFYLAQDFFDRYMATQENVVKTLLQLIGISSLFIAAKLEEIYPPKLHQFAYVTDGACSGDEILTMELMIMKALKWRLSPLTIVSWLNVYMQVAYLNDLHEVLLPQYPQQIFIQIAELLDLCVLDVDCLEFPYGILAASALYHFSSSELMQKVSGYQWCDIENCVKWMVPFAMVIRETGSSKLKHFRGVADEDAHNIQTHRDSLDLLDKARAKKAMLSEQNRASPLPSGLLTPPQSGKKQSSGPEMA
T1 sequence (Q00526 whole entry, looked up): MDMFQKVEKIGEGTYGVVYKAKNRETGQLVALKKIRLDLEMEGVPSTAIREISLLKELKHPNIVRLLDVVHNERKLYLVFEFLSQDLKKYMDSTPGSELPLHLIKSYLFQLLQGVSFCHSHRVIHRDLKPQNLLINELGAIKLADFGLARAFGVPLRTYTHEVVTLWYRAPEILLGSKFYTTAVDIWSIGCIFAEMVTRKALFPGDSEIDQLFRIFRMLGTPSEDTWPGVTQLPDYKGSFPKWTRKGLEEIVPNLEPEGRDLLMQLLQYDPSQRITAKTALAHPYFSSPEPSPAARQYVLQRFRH
Dual specificity protein kinase CLK2 (Homo sapiens), sequence (P49760 whole entry, looked up): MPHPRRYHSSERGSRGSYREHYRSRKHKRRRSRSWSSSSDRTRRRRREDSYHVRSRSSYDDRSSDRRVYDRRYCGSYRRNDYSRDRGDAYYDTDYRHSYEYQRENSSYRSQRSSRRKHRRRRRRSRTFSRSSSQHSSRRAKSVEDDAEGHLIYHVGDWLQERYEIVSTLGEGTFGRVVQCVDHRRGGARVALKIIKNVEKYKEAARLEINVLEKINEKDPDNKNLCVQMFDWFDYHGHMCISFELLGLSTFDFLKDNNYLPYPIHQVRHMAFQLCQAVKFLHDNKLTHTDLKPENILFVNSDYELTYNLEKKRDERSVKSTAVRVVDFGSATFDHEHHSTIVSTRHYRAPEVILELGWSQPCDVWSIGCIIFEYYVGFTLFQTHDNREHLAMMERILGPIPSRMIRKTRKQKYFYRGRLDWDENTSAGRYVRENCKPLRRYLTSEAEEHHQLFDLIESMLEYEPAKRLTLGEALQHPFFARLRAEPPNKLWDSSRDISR
Casein kinase I isoform gamma-3 (Homo sapiens), sequence (Q9Y6M4 whole entry, looked up, canonical isoform): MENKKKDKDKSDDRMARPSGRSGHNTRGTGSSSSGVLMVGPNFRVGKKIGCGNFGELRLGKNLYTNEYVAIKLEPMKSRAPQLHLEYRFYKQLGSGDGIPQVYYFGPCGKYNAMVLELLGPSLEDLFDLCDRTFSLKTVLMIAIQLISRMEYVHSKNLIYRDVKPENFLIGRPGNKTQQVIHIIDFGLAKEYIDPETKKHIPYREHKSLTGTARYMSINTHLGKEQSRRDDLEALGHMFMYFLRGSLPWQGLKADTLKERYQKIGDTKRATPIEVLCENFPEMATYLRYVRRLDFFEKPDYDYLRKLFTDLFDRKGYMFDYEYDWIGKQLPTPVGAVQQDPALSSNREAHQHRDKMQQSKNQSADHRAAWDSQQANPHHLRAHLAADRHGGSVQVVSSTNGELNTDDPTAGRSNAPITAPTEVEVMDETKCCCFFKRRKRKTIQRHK
Cyclin-dependent kinase 4 (Homo sapiens), sequence (P11802 whole entry): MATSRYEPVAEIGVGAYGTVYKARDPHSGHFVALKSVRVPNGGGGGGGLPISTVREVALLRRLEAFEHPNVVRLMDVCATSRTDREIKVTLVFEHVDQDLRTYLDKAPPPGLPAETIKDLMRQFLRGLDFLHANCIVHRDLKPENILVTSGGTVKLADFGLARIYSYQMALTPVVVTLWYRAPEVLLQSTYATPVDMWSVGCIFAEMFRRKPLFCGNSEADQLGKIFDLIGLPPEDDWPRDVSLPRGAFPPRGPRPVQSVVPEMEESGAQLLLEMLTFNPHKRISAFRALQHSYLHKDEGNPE
Cyclin-dependent kinase 1 (Homo sapiens), sequence (P06493 whole entry, looked up): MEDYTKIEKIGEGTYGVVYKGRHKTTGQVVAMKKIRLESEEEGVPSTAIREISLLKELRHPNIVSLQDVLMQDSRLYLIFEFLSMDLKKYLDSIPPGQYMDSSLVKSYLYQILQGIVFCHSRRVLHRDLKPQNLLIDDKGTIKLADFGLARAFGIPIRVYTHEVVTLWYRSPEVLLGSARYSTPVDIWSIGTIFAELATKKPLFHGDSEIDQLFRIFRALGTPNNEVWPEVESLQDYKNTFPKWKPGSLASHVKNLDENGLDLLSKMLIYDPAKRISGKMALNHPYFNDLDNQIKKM

The term inhibition denotes the drop in the measured response relative to a control, in per cent. As for `Cc1cc(-c2ccccn2)cc(C)c1/C=C/c1cncc(-c2nn[nH]n2)c1`, the inhibition is 6.46% in test [1]; 2.01% in test [2]; 4.69% in test [3]; 3.71% in test [4]; 5.82% in test [5]; 2.14% in test [6]. For the same compound, the inhibition in [7] is 2.77%; in [8] it was 3.02%; in test [9] it was 7.32%; in test [10], -2.85%; in test [11] it was -2.71%; in test [12], 6.05%. The inhibition in test [13] was 8.73%; in test [14] it was 3.27%; in [15], 5.72%; in [16] it was 1.94%; in test [17] it was 5.55%; in test [18], 0.95%. Moreover, the inhibition was 1.77% in [19] and 0.5% in test [20].
Regarding `Oc1cccc(-c2nc(-c3ccccc3)[nH]c2-c2ccncc2)c1`, the inhibition in test [1] turned out to be 2.78%; in [2], 2.62%; in [3], 2.68%; in test [4], 0.66%; in test [5], 2.64%; in [6] it was 1.15%. Besides, the inhibition in test [7] is -1.31%; in test [8], 5.08%; in test [9], 6.33%; in test [10] it was 4.62%; in test [11] it was -2%; in test [12], 2.45%. Besides, the inhibition in [13] was 5.74%; in [14], 0.71%; in [15], 3.06%; in test [16] it was -1.44%; in [17], 6.21%; in test [18] it was 1.81%. The values for the inhibition in [19] and in [20] were 4.52% and 1.66%, respectively.
Regarding `NS(=O)(=O)c1ccc(N/N=C2\C(=O)Nc3ccc(Cl)cc32)cc1`, the inhibition stood at 3.33% in [1]; 1.35% in [2]; 3.48% in [3]; 8.41% in test [4]; 42.5% in [5]; 46.7% in test [6]. The inhibition amounted to 102% in test [7]; 58.5% in test [8]; 80.5% in test [9]; 40.8% in test [10]; 83.7% in test [11]; 6.36% in test [12]. In addition, the inhibition in [13] came to 28%; in [14], 18%; in [15] it was 61%; in test [16], 15.3%; in test [17] it was 56.7%; in [18], 0.8%. In addition, the results for the inhibition in test [19] and in test [20] were 2.45% and 1.72%, respectively.
In the case of `CN(C)C(=O)O[C@H]1CN[C@H](C#Cc2cc3ncnc(Nc4ccc(OCc5cccc(F)c5)c(Cl)c4)c3s2)C1`, the inhibition in [1] was 1.66%; in test [2], 1.79%; in test [3], 0.71%; in test [4], 0.08%; in test [5], -0.52%; in [6], 1.13%. Also, the inhibition in test [7] is 1.7%; in test [8], 3.08%; in [9] it was 3.18%; in [10], 0.39%; in [11], -2.05%; in [12], 1.82%. Besides, the inhibition in test [13] is 1.04%; in test [14] it was 0.51%; in [15], 0.96%; in test [16], 2.1%; in test [17], 4.47%; in [18], -0.97%. Besides, the inhibition in [19] was found to be 0.42%; in test [20], 1.51%.
Turning to `CN(C)CCCn1c(-c2nonc2N)nc2cnccc21`, the inhibition in [1] amounted to 4.54%; in [2], 1.5%; in test [3] it was 3.26%; in test [4] it was 1.58%; in test [5], 2.19%; in [6], 2.53%. The inhibition was -3.59% in test [7]; 4.53% in test [8]; 6.13% in test [9]; 4.24% in [10]; -0.71% in [11]; 3.12% in test [12]. In addition, the inhibition in [13] is 4.13%; in [14], 1.36%; in test [15] it was 1.99%; in test [16], -4.78%; in test [17], 1.95%; in [18] it was 2.66%. For the same compound, the inhibition in test [19] came to 2.51%; in [20], 1.05%.
Regarding `Nc1ccc(C#Cc2cncnc2Nc2ccc(OCc3cccc(F)c3)c(Cl)c2)cc1`, the inhibition in test [1] is 2.65%; in test [2], 2.45%; in test [3] it was 2.75%; in test [4] it was 1.11%; in [5], 1.87%; in test [6], 1.4%. For the same compound, the inhibition was 1.57% in [7]; 2.14% in test [8]; 3.31% in [9]; -0.93% in [10]; -1.01% in test [11]; 1.19% in [12]. In addition, the inhibition was 3.75% in [13]; 0.23% in test [14]; 1.65% in [15]; -2.6% in test [16]; 0.37% in test [17]; 0.14% in test [18]. Also, the inhibition in test [19] was -1.31%; in test [20] it was 0.75%.
Regarding `NC(=O)c1sc(-n2cnc3ccccc32)cc1OCc1ccccc1Br`, the inhibition in test [1] was found to be 5.04%; in test [2] it was 2.52%; in test [3], 3.56%; in [4] it was 4.32%; in [5], 6.19%; in test [6], 7.43%. In addition, the inhibition in [7] is 5.68%; in [8], 4.88%; in test [9], 8.08%; in [10], -2.25%; in [11], 0.26%; in [12], 6.61%. The inhibition in test [13] is 8.04%; in [14] it was 3.59%; in test [15], 8.58%; in test [16], -3.6%; in test [17], -1.95%; in test [18] it was 1.89%. Besides, the inhibition in test [19] stood at 5.2%; in test [20], 0.83%.
As for `CCn1c(-c2nonc2N)nc2c(C#CC(C)(C)O)nc(OCCNC)cc21`, the inhibition in test [1] was 6.19%; in [2], 2.99%; in [3], 1.61%; in test [4] it was 3.65%; in test [5], 2.4%; in [6], 3.96%. Further, the inhibition in test [7] is 3.53%; in [8] it was 2.75%; in [9] it was 5.28%; in test [10], -3.05%; in [11], -2.48%; in test [12], 5.94%. Moreover, the inhibition is 6.73% in [13]; 1.64% in [14]; 1.77% in test [15]; -0.39% in test [16]; -2.07% in [17]; 1.52% in [18]. Besides, the inhibition was 3.81% in test [19] and -0.84% in [20].
For the compound `ON=C1CCc2cc(-c3nc(C4CCNCC4)[nH]c3-c3ccncc3)ccc21`, the inhibition is 1.04% in test [1]; 1.01% in test [2]; 0.07% in [3]; 0.23% in [4]; 2.04% in [5]; 0.63% in [6]. The inhibition is -0.53% in [7]; 1.2% in test [8]; 2.51% in [9]; 2.27% in test [10]; 0.13% in test [11]; 0.69% in test [12]. The inhibition in test [13] is 2.19%; in test [14], 0.57%; in test [15] it was 1.42%; in test [16], -5.1%; in test [17], -0.84%; in test [18], 2.05%. Moreover, the inhibition in test [19] is -0.07%; in test [20] it was -0.6%.
`Cc1cc(O)cc(C)c1/C=C/c1cncc(C(=O)N(C)C)c1`: the inhibition is 3.24% in [1]; 0.86% in test [2]; -0.84% in [3]; 1.02% in [4]; 5.98% in test [5]; 2.51% in test [6]. The inhibition in [7] was 0.67%; in test [8], 1.36%; in [9] it was 4.91%; in [10], 1.4%; in [11] it was 0.31%; in test [12], 2.02%. Besides, the inhibition in [13] was 5.17%; in [14] it was 1.19%; in test [15] it was 4.55%; in [16], -1.04%; in [17], 3.9%; in [18], 2.35%. In addition, the inhibition in [19] is 2.69%; in test [20], -0.01%.
On to `CN(C)c1cc2c(Nc3ccc4c(cnn4Cc4ccccc4)c3)ncnc2cn1`, for which the inhibition in test [1] came to 2.69%; in test [2], 1.93%; in [3], 2.19%; in [4] it was 0.49%; in [5], 1.95%; in test [6], 1.76%. Moreover, the inhibition in [7] is 4.21%; in test [8], 2.18%; in [9] it was 3.51%; in [10], 0.35%; in [11], -0.2%; in test [12], 2.4%. Moreover, the inhibition in test [13] is 4.36%; in test [14], 0.57%; in test [15], 1.24%; in test [16], -3.6%; in [17] it was -0.22%; in test [18], 0.87%. Besides, the inhibition in test [19] was -0.06%; in test [20], 0.92%.
With `c1ccc(Nc2ncc(-c3ccccc3)o2)cc1`, the inhibition in [1] came out at 5.31%; in test [2], 4.05%; in test [3], 4.99%; in test [4], 2.77%; in [5] it was 4.54%; in test [6], 3.79%. In addition, the inhibition in test [7] worked out at 10.5%; in [8], 3.46%; in test [9] it was 12.3%; in [10] it was 0.23%; in test [11] it was 5.78%; in test [12], 3.04%. Besides, the inhibition in test [13] amounted to 11.5%; in [14] it was 2.22%; in test [15] it was 10.4%; in [16], 2.71%; in test [17] it was 21.7%; in test [18], 0.96%. For the same compound, the inhibition in [19] was 3.74%; in test [20], -0.17%.
As to `c1ccc(Cc2nc3ccc(Nc4ncnc5ccccc45)cc3[nH]2)cc1`, the inhibition in test [1] amounted to 8.66%; in test [2], 3.41%; in test [3], 5.53%; in test [4], 3.12%; in test [5], 4.29%; in test [6], 2.89%. Besides, the inhibition in [7] came out at 7.78%; in test [8] it was 6.18%; in test [9], 8.1%; in test [10] it was 4.46%; in test [11] it was 1.71%; in [12] it was 4.29%. Further, the inhibition in test [13] came to 5.27%; in [14] it was 3.52%; in [15], 5.74%; in test [16], 6.78%; in [17] it was 8.79%; in test [18], 1.26%. Moreover, the values for the inhibition in [19] and in [20] were 2% and 2.76%, respectively.
